{"source": "the supplement of paper PMC12067093", "about": "“Discovery and optimisation of a covalent ligand for TRIM25 and its application to targeted protein ubiquitination” (Chemical Science, 2025)", "compound": "CC1Cc2ccccc2N1C(=O)C1CCCN(C1)C(=O)CCl (mixture of isomers) [TRIM25 ligand 11 (diastereomer mixture)]", "assay": "probe-labelled cysteine peptide fold change vs DMSO (competition) (log2 fold change); higher = less target engagement (more negative = stronger competition)", "settings": "THP-1, incubation time: 4 h", "note": "Of roughly 21,000 targets only a part is listed; those with the largest changes were picked by preference.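 Further: competitive chemoproteomic profiling in live THP-1 cells with an iodoacetamide desthiobiotin (IA-DTB) probe, comparing probe-labelled peptide intensities in compound-treated cells against DMSO-treated controls.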"}
{"target": "UNK_Q9C0B0_299+308_CNDMQQSGSCPR (UniProt Q9C0B0)", "values": [{"measurement": "probe-labelled cysteine peptide fold change", "setting": "10 µM", "result": 0.0296}, {"measurement": "probe-labelled cysteine peptide fold change", "setting": "50 µM", "result": -0.132}]}
{"target": "TXN2_Q99757_93_VVNSETPVVVDFHAQWCGPCK (UniProt Q99757)", "sequence (Q99757 whole entry, looked up)": "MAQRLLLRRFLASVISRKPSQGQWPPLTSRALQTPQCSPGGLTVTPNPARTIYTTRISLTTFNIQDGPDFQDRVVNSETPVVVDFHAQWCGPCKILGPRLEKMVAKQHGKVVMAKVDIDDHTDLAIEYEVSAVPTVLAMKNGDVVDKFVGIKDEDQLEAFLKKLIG", "values": [{"measurement": "probe-labelled cysteine peptide fold change", "setting": "10 µM", "result": -0.376}, {"measurement": "probe-labelled cysteine peptide fold change", "setting": "50 µM", "result": -1.25}]}
{"target": "VCPIP1_Q96JH7_940_HCTFPHLPGK (UniProt Q96JH7)", "values": [{"measurement": "probe-labelled cysteine peptide fold change", "setting": "10 µM", "result": 0.0492}, {"measurement": "probe-labelled cysteine peptide fold change", "setting": "50 µM", "result": 0.0163}]}
{"target": "URB1_O60287_315_ELVHNFLMDLCCSLK (UniProt O60287)", "values": [{"measurement": "probe-labelled cysteine peptide fold change", "setting": "10 µM", "result": -0.0229}, {"measurement": "probe-labelled cysteine peptide fold change", "setting": "50 µM", "result": -0.0236}]}
{"target": "TXNL1_O43396_135+149_AGCECLNESDEHGFDNCLR (UniProt O43396)", "sequence (O43396 whole entry, looked up)": "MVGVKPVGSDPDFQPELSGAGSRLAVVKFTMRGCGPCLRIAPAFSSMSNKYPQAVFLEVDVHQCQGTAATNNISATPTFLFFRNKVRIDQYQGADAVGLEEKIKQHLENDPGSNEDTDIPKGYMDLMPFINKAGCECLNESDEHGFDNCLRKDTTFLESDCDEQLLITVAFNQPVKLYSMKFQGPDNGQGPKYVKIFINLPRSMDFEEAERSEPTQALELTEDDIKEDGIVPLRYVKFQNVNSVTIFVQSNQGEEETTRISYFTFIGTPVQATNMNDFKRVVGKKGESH", "values": [{"measurement": "probe-labelled cysteine peptide fold change", "setting": "10 µM", "result": 0.0914}, {"measurement": "probe-labelled cysteine peptide fold change", "setting": "50 µM", "result": -0.234}]}
{"target": "UBE2Z_Q9H832_243_NYNECIR (UniProt Q9H832)", "sequence (Q9H832 whole entry, looked up)": "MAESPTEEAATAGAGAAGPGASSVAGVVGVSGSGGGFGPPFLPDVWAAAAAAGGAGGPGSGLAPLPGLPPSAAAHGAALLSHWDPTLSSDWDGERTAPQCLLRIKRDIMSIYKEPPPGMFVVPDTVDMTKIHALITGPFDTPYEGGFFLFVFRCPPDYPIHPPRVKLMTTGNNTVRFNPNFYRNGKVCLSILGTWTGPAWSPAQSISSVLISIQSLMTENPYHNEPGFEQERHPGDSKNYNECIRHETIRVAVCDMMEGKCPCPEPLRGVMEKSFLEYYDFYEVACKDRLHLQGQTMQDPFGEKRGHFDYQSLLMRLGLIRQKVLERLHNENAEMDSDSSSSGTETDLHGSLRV", "values": [{"measurement": "probe-labelled cysteine peptide fold change", "setting": "10 µM", "result": -0.049}, {"measurement": "probe-labelled cysteine peptide fold change", "setting": "50 µM", "result": -0.0648}]}
{"target": "TSFM_P43897_149_FQLLVQQVALGTMMHCQTLK (UniProt P43897)", "sequence (P43897 whole entry, looked up)": "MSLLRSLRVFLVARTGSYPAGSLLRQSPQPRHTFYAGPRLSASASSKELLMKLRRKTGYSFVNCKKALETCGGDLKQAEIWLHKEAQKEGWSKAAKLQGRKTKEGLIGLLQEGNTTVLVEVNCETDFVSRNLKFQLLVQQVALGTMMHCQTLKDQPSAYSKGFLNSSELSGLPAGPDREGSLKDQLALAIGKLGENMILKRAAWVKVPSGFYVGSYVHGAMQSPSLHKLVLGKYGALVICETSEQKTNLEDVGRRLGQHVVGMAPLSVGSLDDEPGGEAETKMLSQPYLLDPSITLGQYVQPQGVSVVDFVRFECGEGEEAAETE", "values": [{"measurement": "probe-labelled cysteine peptide fold change", "setting": "10 µM", "result": -0.117}, {"measurement": "probe-labelled cysteine peptide fold change", "setting": "50 µM", "result": -0.0693}]}
{"target": "VCPIP1_Q96JH7_207+219_SQECLIPVHVDGDGHCLVHAVSR (UniProt Q96JH7)", "values": [{"measurement": "probe-labelled cysteine peptide fold change", "setting": "10 µM", "result": -0.42}, {"measurement": "probe-labelled cysteine peptide fold change", "setting": "50 µM", "result": -1.06}]}
{"target": "WDR37_Q9Y2I8_329_TANLYDVETSELVHSLTGHDQELTHCCTHPTQR (UniProt Q9Y2I8)", "values": [{"measurement": "probe-labelled cysteine peptide fold change", "setting": "10 µM", "result": 0.0866}, {"measurement": "probe-labelled cysteine peptide fold change", "setting": "50 µM", "result": -0.193}]}
{"target": "VARS_P26640_1185_CSIHLQLQGLVDPARELGK (UniProt P26640)", "sequence (P26640 whole entry, looked up)": "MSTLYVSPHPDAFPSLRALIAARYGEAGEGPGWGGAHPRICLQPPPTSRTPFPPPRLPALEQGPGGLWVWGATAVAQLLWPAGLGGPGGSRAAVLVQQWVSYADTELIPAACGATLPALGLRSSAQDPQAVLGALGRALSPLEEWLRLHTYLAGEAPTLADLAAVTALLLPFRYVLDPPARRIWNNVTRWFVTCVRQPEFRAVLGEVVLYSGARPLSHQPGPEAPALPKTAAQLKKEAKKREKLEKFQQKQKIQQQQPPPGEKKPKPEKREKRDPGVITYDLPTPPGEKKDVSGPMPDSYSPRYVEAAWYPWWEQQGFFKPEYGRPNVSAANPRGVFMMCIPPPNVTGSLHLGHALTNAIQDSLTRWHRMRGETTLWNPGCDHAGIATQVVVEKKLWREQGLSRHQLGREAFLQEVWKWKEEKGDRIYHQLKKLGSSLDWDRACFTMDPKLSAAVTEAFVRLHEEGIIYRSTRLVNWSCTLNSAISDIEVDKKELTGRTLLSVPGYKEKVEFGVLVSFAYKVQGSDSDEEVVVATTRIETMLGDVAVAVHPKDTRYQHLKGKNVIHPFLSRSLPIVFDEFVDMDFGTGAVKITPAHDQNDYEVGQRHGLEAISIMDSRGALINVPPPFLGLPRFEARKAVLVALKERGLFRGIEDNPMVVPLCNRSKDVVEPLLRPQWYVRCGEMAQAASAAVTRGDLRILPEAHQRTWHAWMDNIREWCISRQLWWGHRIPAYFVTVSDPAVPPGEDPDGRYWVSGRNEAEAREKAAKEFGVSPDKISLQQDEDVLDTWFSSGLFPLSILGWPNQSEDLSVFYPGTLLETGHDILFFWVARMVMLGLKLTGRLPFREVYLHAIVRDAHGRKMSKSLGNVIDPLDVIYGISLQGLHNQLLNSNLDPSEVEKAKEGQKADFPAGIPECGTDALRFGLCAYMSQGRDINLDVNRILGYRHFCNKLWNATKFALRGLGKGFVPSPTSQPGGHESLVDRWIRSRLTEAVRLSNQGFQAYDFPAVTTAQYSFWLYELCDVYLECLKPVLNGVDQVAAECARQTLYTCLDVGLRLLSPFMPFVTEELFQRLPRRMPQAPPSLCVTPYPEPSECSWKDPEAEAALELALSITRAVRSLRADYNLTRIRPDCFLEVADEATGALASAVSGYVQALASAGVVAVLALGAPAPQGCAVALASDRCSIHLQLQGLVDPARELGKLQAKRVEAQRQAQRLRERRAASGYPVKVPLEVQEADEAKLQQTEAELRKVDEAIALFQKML", "values": [{"measurement": "probe-labelled cysteine peptide fold change", "setting": "10 µM", "result": -0.114}, {"measurement": "probe-labelled cysteine peptide fold change", "setting": "50 µM", "result": -0.105}]}
{"target": "UNC13D_Q70J99_255_CREDQWYPLEPR (UniProt Q70J99)", "sequence (Q70J99 whole entry, looked up)": "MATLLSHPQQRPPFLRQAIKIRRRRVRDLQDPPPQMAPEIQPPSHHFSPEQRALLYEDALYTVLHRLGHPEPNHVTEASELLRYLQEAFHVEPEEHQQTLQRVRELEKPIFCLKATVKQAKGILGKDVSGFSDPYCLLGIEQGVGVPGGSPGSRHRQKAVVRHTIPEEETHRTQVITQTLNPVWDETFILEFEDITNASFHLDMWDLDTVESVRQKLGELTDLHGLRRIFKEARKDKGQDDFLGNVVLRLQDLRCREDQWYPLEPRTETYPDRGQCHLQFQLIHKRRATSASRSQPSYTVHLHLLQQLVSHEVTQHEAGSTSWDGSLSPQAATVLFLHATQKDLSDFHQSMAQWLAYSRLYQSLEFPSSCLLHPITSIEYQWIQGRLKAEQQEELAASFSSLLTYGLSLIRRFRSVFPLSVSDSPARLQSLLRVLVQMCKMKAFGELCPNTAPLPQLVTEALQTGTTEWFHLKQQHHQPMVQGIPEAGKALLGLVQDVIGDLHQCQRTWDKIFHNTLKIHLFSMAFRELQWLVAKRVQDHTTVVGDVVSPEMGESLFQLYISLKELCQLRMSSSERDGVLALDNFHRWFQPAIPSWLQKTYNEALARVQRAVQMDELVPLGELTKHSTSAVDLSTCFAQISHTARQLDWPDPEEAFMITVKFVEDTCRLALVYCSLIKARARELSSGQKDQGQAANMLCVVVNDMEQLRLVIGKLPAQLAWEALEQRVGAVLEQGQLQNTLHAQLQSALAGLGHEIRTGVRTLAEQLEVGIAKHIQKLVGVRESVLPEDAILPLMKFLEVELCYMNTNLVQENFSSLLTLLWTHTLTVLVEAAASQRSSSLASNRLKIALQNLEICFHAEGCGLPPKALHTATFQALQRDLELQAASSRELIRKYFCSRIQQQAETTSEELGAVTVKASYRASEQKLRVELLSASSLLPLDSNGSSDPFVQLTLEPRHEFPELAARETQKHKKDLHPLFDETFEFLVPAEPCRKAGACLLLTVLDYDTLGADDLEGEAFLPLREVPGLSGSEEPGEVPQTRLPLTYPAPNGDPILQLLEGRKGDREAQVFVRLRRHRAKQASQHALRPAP", "values": [{"measurement": "probe-labelled cysteine peptide fold change", "setting": "10 µM", "result": -0.0799}, {"measurement": "probe-labelled cysteine peptide fold change", "setting": "50 µM", "result": -0.0552}]}
{"target": "VPS18_Q9P253_947_ADLDELVAAECVYCGELMIR (UniProt Q9P253)", "values": [{"measurement": "probe-labelled cysteine peptide fold change", "setting": "10 µM", "result": 0.712}, {"measurement": "probe-labelled cysteine peptide fold change", "setting": "50 µM", "result": 0.481}]}
{"target": "XPA_P23025_126+129_EFMDSYLMNHFDLPTCDNCR (UniProt P23025)", "sequence (P23025 whole entry)": "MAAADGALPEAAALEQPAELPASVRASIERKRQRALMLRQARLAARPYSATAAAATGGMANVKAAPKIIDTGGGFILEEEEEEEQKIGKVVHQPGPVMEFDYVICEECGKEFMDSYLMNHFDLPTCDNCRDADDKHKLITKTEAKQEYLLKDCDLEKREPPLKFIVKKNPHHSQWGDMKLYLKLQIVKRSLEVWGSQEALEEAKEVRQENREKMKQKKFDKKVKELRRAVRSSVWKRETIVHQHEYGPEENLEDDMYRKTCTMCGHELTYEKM", "values": [{"measurement": "probe-labelled cysteine peptide fold change", "setting": "10 µM", "result": 0.169}, {"measurement": "probe-labelled cysteine peptide fold change", "setting": "50 µM", "result": 0.182}]}
{"target": "UBE2E1_P51965_131_IYHCNINSQGVICLDILK (UniProt P51965)", "sequence (P51965 whole entry, looked up)": "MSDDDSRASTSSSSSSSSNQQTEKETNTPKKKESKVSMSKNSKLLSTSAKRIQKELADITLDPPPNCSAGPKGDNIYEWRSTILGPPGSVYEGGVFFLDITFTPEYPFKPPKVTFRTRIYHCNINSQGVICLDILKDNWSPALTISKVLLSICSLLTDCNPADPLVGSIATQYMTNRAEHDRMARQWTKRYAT", "values": [{"measurement": "probe-labelled cysteine peptide fold change", "setting": "10 µM", "result": 0.0832}, {"measurement": "probe-labelled cysteine peptide fold change", "setting": "50 µM", "result": 0.188}]}
{"target": "WDR55_Q9H6Y2_5_TCEERPAEDGSDEEDPDSMEAPTR (UniProt Q9H6Y2)", "values": [{"measurement": "probe-labelled cysteine peptide fold change", "setting": "10 µM", "result": -0.76}, {"measurement": "probe-labelled cysteine peptide fold change", "setting": "50 µM", "result": -0.645}]}
{"target": "TXNRD1_Q16881_577_IICNTK (UniProt Q16881)", "values": [{"measurement": "probe-labelled cysteine peptide fold change", "setting": "10 µM", "result": 0.634}, {"measurement": "probe-labelled cysteine peptide fold change", "setting": "50 µM", "result": 0.851}]}
{"target": "UAP1L1_Q3KQV9_271+278_LADPVFIGFCVLQGADCGAK (UniProt Q3KQV9)", "sequence (Q3KQV9 whole entry, looked up)": "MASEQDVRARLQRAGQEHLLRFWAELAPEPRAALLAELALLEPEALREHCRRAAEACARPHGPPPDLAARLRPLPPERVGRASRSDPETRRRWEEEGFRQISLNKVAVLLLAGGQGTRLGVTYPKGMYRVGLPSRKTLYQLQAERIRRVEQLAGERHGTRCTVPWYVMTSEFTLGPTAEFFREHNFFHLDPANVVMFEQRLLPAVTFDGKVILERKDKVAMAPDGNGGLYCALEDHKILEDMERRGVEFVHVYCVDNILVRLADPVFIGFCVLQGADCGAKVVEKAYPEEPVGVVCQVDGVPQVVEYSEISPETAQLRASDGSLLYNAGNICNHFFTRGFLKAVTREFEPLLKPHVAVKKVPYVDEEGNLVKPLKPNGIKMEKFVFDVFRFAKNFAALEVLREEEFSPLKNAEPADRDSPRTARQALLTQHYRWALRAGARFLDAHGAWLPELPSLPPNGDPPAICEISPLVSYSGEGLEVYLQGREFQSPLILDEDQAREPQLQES", "values": [{"measurement": "probe-labelled cysteine peptide fold change", "setting": "10 µM", "result": 0.0951}, {"measurement": "probe-labelled cysteine peptide fold change", "setting": "50 µM", "result": 0.0877}]}
{"target": "TTC37_Q6PGP7_1162_CLLTSAIYALQGR (UniProt Q6PGP7)", "values": [{"measurement": "probe-labelled cysteine peptide fold change", "setting": "10 µM", "result": -0.13}, {"measurement": "probe-labelled cysteine peptide fold change", "setting": "50 µM", "result": -0.0818}]}
{"target": "VRK3_Q8IV63_128_TSCSPQK (UniProt Q8IV63)", "sequence (Q8IV63 whole entry, looked up)": "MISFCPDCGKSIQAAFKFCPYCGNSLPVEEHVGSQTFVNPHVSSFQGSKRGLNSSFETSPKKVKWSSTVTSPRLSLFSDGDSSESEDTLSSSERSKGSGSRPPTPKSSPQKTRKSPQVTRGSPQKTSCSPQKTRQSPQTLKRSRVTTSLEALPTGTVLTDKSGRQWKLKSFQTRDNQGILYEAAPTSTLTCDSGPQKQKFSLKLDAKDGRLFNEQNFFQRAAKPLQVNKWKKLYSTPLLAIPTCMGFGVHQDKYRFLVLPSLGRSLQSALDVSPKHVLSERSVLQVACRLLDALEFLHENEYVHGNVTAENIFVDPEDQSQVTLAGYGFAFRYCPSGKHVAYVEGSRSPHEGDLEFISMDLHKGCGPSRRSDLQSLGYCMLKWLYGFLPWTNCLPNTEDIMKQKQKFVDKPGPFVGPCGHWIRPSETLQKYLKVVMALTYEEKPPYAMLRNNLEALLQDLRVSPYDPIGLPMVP", "values": [{"measurement": "probe-labelled cysteine peptide fold change", "setting": "10 µM", "result": 0.0233}, {"measurement": "probe-labelled cysteine peptide fold change", "setting": "50 µM", "result": -0.142}]}
